Inconclusive results are not listed. Values without a mark were called inactive. Calls of active or inactive are those of the source. The call rests on the fitted dose curve; in most records, active means well fitted curve in the direction sought with a large enough effect; inconclusive means small, poorly fitted or top-dose-only effect, or another doubt; inactive means no such curve, though single readings can be large; an effect the other way counts as inactive or inconclusive.

The record followed here is PubChem BioAssay (NCATS).

The target in assay [1] is Rap guanine nucleotide exchange factor 3 (Homo sapiens) (UniProt O95398). Kind of assay: Confirmatory qHTS for antagonist of cAMP-regulated guanine nucleotide exchange factor 3 (EPAC1) (AID 1645880). Further: nearly all actives have a fitted effect of over 55% in size. Further: potency means the concentration at half of the fitted maximal effect. Put shortly:
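Released BODIPY-GDP fluoresces less than Rap1-bound BODIPY-GDP; the signal is followed at 480/540 nm at 5-min intervals over 30 min, after 5 min at room temperature. Reactions contain 100 nM EPAC1, 250 nM RAP1B-BODIPY-GDP and 50 uM GDP; results are normalized to ATA and DMSO.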
For orientation: Quantitative high-throughput screening tests each substance at several concentrations.

Assay [2] has the same target. Nature of the assay: Confirmatory qHTS for agonist of cAMP-regulated guanine nucleotide exchange factor 3 (EPAC1) (AID 1645881). Further: nearly all actives have a fitted effect of over 75% in size. Further: potency means the concentration at half of the fitted maximal effect.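 On activation: EPAC1 catalysed release of BODIPY-GDP from Rap1B seen as fluorescence loss; 100% = effect of cAMP agonist control.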
Assay [3] concerns the target Rap guanine nucleotide exchange factor 4 (Homo sapiens) (UniProt Q8WZA2). Kind of assay: Confirmatory qHTS for agonist of cAMP-regulated guanine nucleotide exchange factor 4 (EPAC2) (AID 1645884).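 Further: nucleotide exchange releases bodipy-GDP from Rap1 and this lowers its fluorescence; on the % scale 0 is the no-effect control and ±100 the full control effect; nearly all actives have a fitted effect of over 65% in size.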
For assay [4] the target is unchanged. Nature of the assay: Confirmatory qHTS for antagonist of cAMP-regulated guanine nucleotide exchange factor 4 (EPAC2) (AID 1645885). Further: nearly all actives have a fitted effect of over 25% in size. Further: potency means the concentration at half of the fitted maximal effect. On activity change, negative = inhibition: on the % scale 0 is the no-effect control and ±100 the full control effect.
The target of assay [5] is Rap guanine nucleotide exchange factor 3 (Homo sapiens) (UniProt O95398). Nature of the assay: Counterscreen qHTS for antagonist of cAMP-regulated guanine nucleotide exchange factor 3 (EPAC1) (AID 1645888). Further: potency means the concentration at half of the fitted maximal effect. On activity change, negative = inhibition: % of control where 0% means no effect. Put shortly: (§1)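 Rap1B-BODIPY-GDP 250 nM + GDP 50 uM; cpds 7-pt, final 9.74 nM–152 uM (activator mode) or from 7.32 nM upwards (inhibitor mode); RT; FI 480/540 nm at 5 and 30 min, then ± cAMP, reread.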
Background: Counterscreens check selectivity or assay interference.

Assay [6] shares this target. Kind of assay: Counterscreen qHTS for agonist of cAMP-regulated guanine nucleotide exchange factor 3 (EPAC1) (AID 1645889). Further: nearly all actives have a fitted effect of over 40% in size. Further: potency means the concentration at half of the fitted maximal effect. On activation: % of control where 0% means no effect. In outline:
as §1

Chain of Rap guanine nucleotide exchange factor 3 (Homo sapiens) (O95398 whole entry, looked up): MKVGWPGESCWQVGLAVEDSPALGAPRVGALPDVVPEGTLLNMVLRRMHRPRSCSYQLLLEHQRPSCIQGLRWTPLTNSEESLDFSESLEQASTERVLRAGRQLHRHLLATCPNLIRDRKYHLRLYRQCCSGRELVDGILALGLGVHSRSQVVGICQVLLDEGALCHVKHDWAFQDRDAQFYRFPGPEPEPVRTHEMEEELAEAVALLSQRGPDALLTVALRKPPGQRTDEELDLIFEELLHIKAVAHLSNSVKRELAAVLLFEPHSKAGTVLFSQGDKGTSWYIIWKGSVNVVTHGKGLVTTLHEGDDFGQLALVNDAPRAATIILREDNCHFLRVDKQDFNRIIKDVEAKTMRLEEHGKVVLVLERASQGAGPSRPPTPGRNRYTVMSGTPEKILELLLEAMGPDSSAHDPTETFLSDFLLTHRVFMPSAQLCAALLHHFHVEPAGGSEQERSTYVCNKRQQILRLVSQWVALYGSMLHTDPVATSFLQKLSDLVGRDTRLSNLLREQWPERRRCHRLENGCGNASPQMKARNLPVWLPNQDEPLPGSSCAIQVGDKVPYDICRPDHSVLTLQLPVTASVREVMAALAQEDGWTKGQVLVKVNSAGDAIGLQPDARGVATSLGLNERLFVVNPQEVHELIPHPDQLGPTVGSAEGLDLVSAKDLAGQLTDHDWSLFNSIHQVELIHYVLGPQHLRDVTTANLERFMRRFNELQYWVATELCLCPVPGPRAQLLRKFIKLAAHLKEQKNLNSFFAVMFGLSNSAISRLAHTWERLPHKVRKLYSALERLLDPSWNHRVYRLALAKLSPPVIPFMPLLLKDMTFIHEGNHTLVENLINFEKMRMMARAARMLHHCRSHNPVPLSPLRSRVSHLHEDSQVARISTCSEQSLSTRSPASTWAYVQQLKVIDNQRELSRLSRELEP
Chain of Rap guanine nucleotide exchange factor 4 (Homo sapiens) (Q8WZA2 whole entry, looked up): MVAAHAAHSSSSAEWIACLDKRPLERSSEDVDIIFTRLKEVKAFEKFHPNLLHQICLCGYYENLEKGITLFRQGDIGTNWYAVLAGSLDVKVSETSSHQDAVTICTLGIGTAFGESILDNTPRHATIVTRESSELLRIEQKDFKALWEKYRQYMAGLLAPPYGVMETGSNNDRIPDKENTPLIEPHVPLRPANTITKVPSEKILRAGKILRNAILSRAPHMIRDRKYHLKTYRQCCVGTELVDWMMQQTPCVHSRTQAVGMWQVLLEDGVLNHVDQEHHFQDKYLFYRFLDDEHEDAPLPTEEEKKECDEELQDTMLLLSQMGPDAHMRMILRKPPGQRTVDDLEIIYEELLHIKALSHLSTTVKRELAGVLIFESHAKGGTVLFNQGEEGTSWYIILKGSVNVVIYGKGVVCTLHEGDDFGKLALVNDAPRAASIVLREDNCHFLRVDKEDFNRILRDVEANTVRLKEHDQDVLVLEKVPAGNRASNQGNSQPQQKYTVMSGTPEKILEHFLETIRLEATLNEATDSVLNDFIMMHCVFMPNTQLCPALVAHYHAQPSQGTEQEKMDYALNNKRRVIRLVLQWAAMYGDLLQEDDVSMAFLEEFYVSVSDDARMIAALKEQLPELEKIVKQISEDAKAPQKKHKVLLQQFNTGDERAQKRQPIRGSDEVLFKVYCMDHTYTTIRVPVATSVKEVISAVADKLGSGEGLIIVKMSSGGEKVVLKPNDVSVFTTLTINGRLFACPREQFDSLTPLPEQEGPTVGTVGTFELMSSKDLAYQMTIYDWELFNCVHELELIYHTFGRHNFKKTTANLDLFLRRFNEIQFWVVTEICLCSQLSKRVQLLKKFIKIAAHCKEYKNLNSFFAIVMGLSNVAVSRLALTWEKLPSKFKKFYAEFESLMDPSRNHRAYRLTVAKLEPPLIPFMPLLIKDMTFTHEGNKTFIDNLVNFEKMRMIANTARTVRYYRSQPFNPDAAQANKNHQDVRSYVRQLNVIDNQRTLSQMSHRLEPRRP

With `O=C(COc1ccc(F)cc1)Nc1nccs1`, the Potency entry in assay [1], in assay [2], in assay [3], in assay [4], in assay [5] and in assay [6] was “inactive” in each case.
Take `O=C(O)CN1C(=O)/C(=C\c2cccc(OCc3ccccc3F)c2)SC1=S`: the results for the Potency in assay [1] and in assay [4] were 42.6 µM (active) and 84.9 µM (active), respectively. The Potency entry in assay [2], in assay [3], in assay [5] and in assay [6] was “inactive” in each case.
`Cc1ccccc1C(=O)/C(C#N)=N/Nc1c(C)n(C)n(-c2ccccc2)c1=O`: the Potency was 42.6 µM (active) in assay [1], 67.5 µM (active) in assay [4] and 79.4 µM (active) in assay [5]. The Potency entry in assay [2], in assay [3] and in assay [6] was “inactive” each time.
Take `O=[N+]([O-])c1cc(-c2ccccc2)cc([N+](=O)[O-])c1O`: the Potency in assay [1] is 75.7 µM (active); in assay [4] it was 42.6 µM (active). Besides, the Potency entry in assay [2], in assay [3], in assay [5] and in assay [6] was “inactive” throughout.
In the case of `COCCN(C)Cc1nc(C(c2ccccc2)c2ccccc2)no1`, the Potency result in assay [1], in assay [2], in assay [3], in assay [5] and in assay [6] was “inactive” each time. Moreover, the Potency in assay [4] was 47.8 µM (active).
Take `CCn1c2ccccc2c2nnc(SCC(=O)N(C)C3CCS(=O)(=O)C3)nc21` (stereo not given): the Potency result in assay [1], in assay [2] and in assay [4] was “inactive” each time. For the same molecule, the activation was 3.11% [at 17.1 µM, percent relative to cAMP agonist control] in assay [3] and 4.22% [at 30.8 µM] in assay [6]. Besides, the activity change, negative = inhibition in assay [5] was 5.48% [at 30.8 µM].
Regarding `Cc1cc(-c2csc(N)n2)c(C)n1CCC(C)C`, the Potency result in assay [1], in assay [2], in assay [3], in assay [4], in assay [5] and in assay [6] was “inactive” each time.
For `O=C1NC(=Nc2ccccc2Cl)S/C1=C\c1cccc([N+](=O)[O-])c1O`, the Potency in assay [1] is 21.3 µM (active). The Potency result in assay [2], in assay [3], in assay [4], in assay [5] and in assay [6] was “inactive” throughout.
Regarding `Cc1ccccc1N(CC(=O)NC1CCCC1)C(=O)c1csnn1`, the Potency entry in assay [1], in assay [2] and in assay [4] was “inactive” each time. The activation was -0.443% [at 17.1 µM, percent relative to cAMP agonist control] in assay [3] and -0.253% [at 30.8 µM] in assay [6]. For the same molecule, the activity change, negative = inhibition in assay [5] is -9.99% [at 30.8 µM].
As for `O=C(O)COc1ccc(NC(=O)C(c2ccccc2)c2ccccc2)cc1`, the Potency result in assay [1], in assay [2], in assay [3], in assay [5] and in assay [6] was “inactive” in each case. In addition, in assay [4], the Potency is 33.8 µM (active).
For `c1ccc(-c2nnc3sc(CN4CCC5(CC4)OCCO5)cn23)cc1`, the Potency result in assay [1], in assay [2], in assay [3], in assay [4], in assay [5] and in assay [6] was “inactive” each time.
In the case of `O=C(O)c1ccc(N/N=C/c2c(F)cccc2Cl)cc1`, the Potency entry in assay [1], in assay [2] and in assay [4] was “inactive” in each case. The activation in assay [3] is 2.99% [at 17.1 µM, percent relative to cAMP agonist control]; in assay [6], 3.47% [at 30.8 µM]. Moreover, in assay [5], the activity change, negative = inhibition is -2.2% [at 30.8 µM].
In the case of `C=CCOc1ccc(/C=C2\SC(=S)N(NS(=O)(=O)c3ccccc3)C2=O)cc1`, the values for the Potency in assay [1] and in assay [4] were 47.8 µM (active) and 42.6 µM (active), respectively. For the same molecule, the Potency entry in assay [2], in assay [3], in assay [5] and in assay [6] was “inactive” each time.
As to `CCCCn1c(N)c(N(CC(C)C)C(=O)C2CCN(S(=O)(=O)c3ccc(C)c(C)c3)CC2)c(=O)[nH]c1=O`, the Potency entry in assay [1], in assay [2], in assay [3], in assay [4], in assay [5] and in assay [6] was “inactive” throughout.
`Cc1ccccc1OCc1nc2ccccc2n1Cc1ccccc1Cl`: the Potency result in assay [1], in assay [2], in assay [3], in assay [4], in assay [5] and in assay [6] was “inactive” in each case.
As for `CC(=O)Nc1ccc(Nc2nc3ccccc3nc2NS(=O)(=O)c2ccc(Cl)c([N+](=O)[O-])c2)cc1`, the Potency in assay [1] was 50.1 µM (active). Also, the Potency entry in assay [2] and in assay [4] was “inactive” throughout. Moreover, the activation in assay [3] was -3.97% [at 17.1 µM, percent relative to cAMP agonist control]; in assay [6], 21.8% [at 30.8 µM]. In assay [5], the activity change, negative = inhibition is -36.3% [at 30.8 µM].
For the molecule `Cc1ccc(CNS(=O)(=O)c2ccc(-n3cnnn3)c(C)c2)cc1`, the Potency result in assay [1], in assay [2] and in assay [4] was “inactive” throughout. The activation in assay [3] was 4.56% [at 17.1 µM, percent relative to cAMP agonist control]; in assay [6] it was 5.31% [at 30.8 µM]. For the same molecule, the activity change, negative = inhibition in assay [5] was 3.48% [at 30.8 µM].
Turning to `CCN1C(=O)/C(=C/C=C2/SCCN2C)SC1=S`, the Potency entry in assay [1] and in assay [4] was “inactive” in each case. The Potency was 79.4 µM (active) in assay [2] and 11.2 µM (active) in assay [6]. For the same molecule, in assay [3], the activation is 20% [at 17.1 µM, percent relative to cAMP agonist control]. In assay [5], the activity change, negative = inhibition is 0.532% [at 30.8 µM].
Regarding `Cc1cccc(NC(=O)CN2C(=O)S/C(=C\c3ccc(O)c([N+](=O)[O-])c3)C2=O)c1`, the Potency in assay [1] was 23.9 µM (active). Also, the Potency entry in assay [2], in assay [3], in assay [4], in assay [5] and in assay [6] was “inactive” in each case.
For `O=C1NC(=O)/C(=C/c2ccccn2)S1`, the Potency entry in assay [1], in assay [2], in assay [3], in assay [4], in assay [5] and in assay [6] was “inactive” each time.
